Here are results for 24 compounds from PubChem BioAssay (Tox21).

A short description of assay [1]: qHTS assay to identify small molecule antagonists of the glucocorticoid receptor (GR) signaling pathway - cell viability counter screen (AID 720693). Note: nearly all actives have a fitted effect of over 55% in size.
A short description of assay [2]: qHTS assay for identifying genotoxic compounds that show differential cytotoxicity against isogenic chicken DT40 cell lines with known DNA damage response pathways - wild type cell line (AID 743012). Note: nearly all actives have a fitted effect of over 60% in size. Note: potency is the fitted concentration of half-maximal effect. The method, boiled down: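 Cells (DT40 wild type, 300/well) are treated with DMSO-dissolved compounds after a ~0.5 h pre-incubation and kept 40 h at 37 C/5% CO2. Viability is then measured by CellTiter-Glo luminescence following 30 min at room temperature.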
(In qHTS, concentration-response curves come from the screen itself.)

A short description of assay [3]: qHTS assay for identifying genotoxic compounds that show differential cytotoxicity against isogenic chicken DT40 cell lines with known DNA damage response pathways - Rev3 mutant cell line (AID 743014). Note: nearly all actives have a fitted effect of over 55% in size. Note: potency is the fitted concentration of half-maximal effect.
A short description of assay [4]: qHTS assay to identify small molecule antagonists of the androgen receptor (AR) signaling pathway - cell viability counter screen (AID 743033; note: nearly all actives have a fitted effect of over 45% in size).
A short description of assay [5]: qHTS assay to identify small molecule antagonists of the androgen receptor (AR) signaling pathway using the MDA cell line - cell viability counter screen (AID 743041; note: nearly all actives have a fitted effect of over 45% in size). The method, boiled down: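 MDA-kb2 AR-luc cells (MMTV-luciferase, AR/GR responsive) treated with compounds plus R1881 agonist for 16 h at 37C. CellTiter-Fluor added at 15.5 h; fluorescence read after 30 min in the same wells.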

Assay [6] is described as follows: qHTS assay for identifying genotoxic compounds that show differential cytotoxicity against isogenic chicken DT40 cell lines with known DNA damage response pathways - Rad54/Ku70 mutant cell line (AID 743015). Note: nearly all actives have a fitted effect of over 60% in size. Note: potency is the fitted concentration of half-maximal effect.
Assay [7] has as its target Androgen receptor (Homo sapiens) (UniProt P10275). The assay is described as follows: qHTS assay to identify small molecule antagonists of the androgen receptor (AR) signaling pathway (AID 743035; active = well fitted inhibition curve with a large enough effect in the signal ratio in the repeat runs, not every such curve was filed as active; the % refers to the signal ratio). The method, boiled down: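 Antagonism is scored as loss of R1881-driven beta-lactamase reporter expression in HEK293 cells carrying the reporter under a UAS element, after 16 h co-treatment at 37C and a 2 h room-temperature FRET substrate read.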

The target is the same in assay [8]. Description: qHTS assay to identify small molecule agonists of the androgen receptor (AR) signaling pathway (AID 743036; active = well fitted activation curve with a large enough effect in the signal ratio in the repeat runs, with a control signal flat, not every such curve was filed as active; the % refers to the signal ratio). In a few lines: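 HEK293 cells stably carrying a UAS-driven beta-lactamase reporter (GeneBLAzer AR-UAS-bla-GripTite) were plated at 2,000 cells/well, rested 4 h at 37C, then exposed to compounds in DMSO for 16 h. LiveBLAzer B/G FRET substrate was added for 2 h at room temperature; fluorescence read.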

Assay [9] has the same target. Description: qHTS assay to identify small molecule agonists of the androgen receptor (AR) signaling pathway using the MDA cell line (AID 743040; note: nearly all actives have a fitted effect of over 20% in size). The method, boiled down:
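MDA-kb2 breast carcinoma cells carrying MMTV-luciferase (responsive to AR and GR), plated 5 h then treated 16 h with compounds at 37C, 0% CO2. Read-out was ONE-Glo luminescence after 30 min at room temperature.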

The target is the same in assay [10]. Description: qHTS assay to identify small molecule antagonists of the androgen receptor (AR) signaling pathway using the MDA cell line (AID 743042; note: nearly all actives have a fitted effect of over 55% in size). In a few lines: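 MDA-kb2 breast carcinoma cells carrying MMTV-luciferase (AR/GR responsive) were co-treated with compounds and the agonist R1881 for 16 h at 37C. Inhibition read as ONE-Glo luminescence; CellTiter-Fluor fluorescence measured in parallel for cytotoxicity.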

Several values for one entry are separate records, joined by “and”; a condition that tells them apart may be missing. Identical values can stand only once. Results filed as inconclusive are left out. Some compounds were tested as several samples or in several runs, with calls that do not always agree. Activity calls are given as the source filed them. Unless noted, calls come from the whole dose curve; as a rule, active = well fitted curve in the direction sought with a large enough effect in the repeat runs; inconclusive = weak or mixed curves; inactive = no such curve, though single readings can be large; an effect the other way counts as inactive or inconclusive.

Chain of Androgen receptor (Homo sapiens) (P10275 whole entry, looked up): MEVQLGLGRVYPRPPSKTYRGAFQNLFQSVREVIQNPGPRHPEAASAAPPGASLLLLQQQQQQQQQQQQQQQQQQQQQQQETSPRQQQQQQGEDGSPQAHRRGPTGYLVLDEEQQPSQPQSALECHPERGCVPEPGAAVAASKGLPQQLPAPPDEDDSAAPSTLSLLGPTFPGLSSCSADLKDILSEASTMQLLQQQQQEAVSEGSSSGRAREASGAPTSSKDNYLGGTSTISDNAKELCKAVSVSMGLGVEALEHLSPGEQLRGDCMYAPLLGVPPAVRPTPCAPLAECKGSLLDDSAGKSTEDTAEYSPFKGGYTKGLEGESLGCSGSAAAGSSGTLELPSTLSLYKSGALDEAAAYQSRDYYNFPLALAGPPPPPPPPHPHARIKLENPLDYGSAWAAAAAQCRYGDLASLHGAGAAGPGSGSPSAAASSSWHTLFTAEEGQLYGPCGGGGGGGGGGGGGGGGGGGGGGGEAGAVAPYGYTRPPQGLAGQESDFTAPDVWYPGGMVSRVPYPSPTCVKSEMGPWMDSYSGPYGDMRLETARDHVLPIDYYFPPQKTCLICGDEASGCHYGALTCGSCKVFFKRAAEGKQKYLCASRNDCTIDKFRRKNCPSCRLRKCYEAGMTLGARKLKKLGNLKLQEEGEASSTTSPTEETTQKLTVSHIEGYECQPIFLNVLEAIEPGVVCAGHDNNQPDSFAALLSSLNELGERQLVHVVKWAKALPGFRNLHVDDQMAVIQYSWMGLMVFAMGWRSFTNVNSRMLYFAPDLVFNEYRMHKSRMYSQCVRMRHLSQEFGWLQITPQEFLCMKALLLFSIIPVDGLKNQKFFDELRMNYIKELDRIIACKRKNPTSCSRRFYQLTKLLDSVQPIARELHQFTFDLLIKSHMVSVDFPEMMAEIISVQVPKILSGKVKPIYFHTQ

As for `Oc1c(Br)cc(Br)cc1Br`, the Potency entry in assay [1], in assay [2] and in assay [3] was “inactive” in each case. The result in [4] and in [5] was inactive.

Consider `Cc1cc(Cl)ccc1OC(C)C(=O)O` (stereo not given), for which the Potency entry in [1], in assay [2] and in assay [3] was “inactive” in each case. Also, the outcome in assay [4] and in assay [5] was inactive.

As to `Cc1cccc(C)c1NC(=O)CN1CCCC1=O`, the Potency result in [1], in [2] and in assay [3] was “inactive” throughout. The outcome in assay [4] and in assay [5] was inactive.

Regarding `N#Cc1cccc(C#N)c1`, the Potency entry in assay [1], in assay [2] and in assay [3] was “inactive” in each case. Further, the result in [4] and in [5] was inactive.

For `Cc1ccc(O)c(C)c1`, the Potency entry in assay [1], in assay [2] and in assay [6] was “inactive” throughout. Moreover, the compound was called inactive in [4] and in [5].

As for `Oc1ccc(Cl)cc1`, the Potency result in assay [1], in assay [2] and in assay [6] was “inactive” throughout. Moreover, the compound was classed as inactive in assay [4] and in assay [5].

For `CN(C)C(=O)C(c1ccccc1)c1ccccc1`, the Potency result in assay [1], in [2] and in assay [3] was “inactive” throughout. The compound was classed as inactive in [4] and in assay [5].

Take `COc1cc(-c2ccc(N)c(OC)c2)ccc1N`: in assay [1], the Potency result is “inactive”. In addition, the Potency is 68.6 µM (active) and 16.4 µM (active) in assay [2]; 14.7 µM (active) in [3]. The compound was classed as inactive in [4] and in [5].

As to `COP(=S)(OC)Oc1ccc(SC)c(C)c1`, the Potency result in assay [1] and in assay [3] was “inactive” in each case. In addition, the Potency in assay [2] is 54.5 µM (active). Moreover, the compound was called inactive in assay [4] and in assay [5].

Turning to `c1ccc2c(c1)CCCC2`, the Potency result in assay [1], in [2], in assay [6], in assay [7] and in [10] was “inactive” in each case. Also, the compound was called inactive in [4], in assay [8], in assay [9] and in assay [5].

Take `COC(=O)Nc1cccc(OC(=O)Nc2cccc(C)c2)c1`: the Potency result in assay [1], in [2] and in [3] was “inactive” each time. Besides, the compound was called inactive in assay [4] and in [5].

For `OCC(O)CCl` (stereo not given), the Potency result in assay [1], in [2] and in assay [6] was “inactive” each time. The call in assay [4] and in [5] was inactive.

`O=C(O)C(Br)Br`: the Potency result in [1], in [2] and in assay [3] was “inactive” throughout. Moreover, the compound was called inactive in assay [4] and in [5].

`C=C(C)C(=O)OCC(CC)CCCC` (stereo not given): the Potency result in assay [1], in [2] and in assay [6] was “inactive” in each case. The compound was called inactive in [4] and in [5].

With `Cl[C@H]1OCCO[C@@H]1Cl`, the Potency entry in [1], in [2] and in assay [6] was “inactive” in each case. The outcome in assay [4] and in assay [5] was inactive.

Take `CC[N+](=O)[O-]`: the Potency result in [1], in [2] and in [6] was “inactive” in each case. The result in assay [4] and in assay [5] was inactive.

On to `COP(=S)(OC)SCN1C(=O)c2ccccc2C1=O`, for which the Potency result in assay [1] was “inactive”. The Potency was 48.6 µM (active) in assay [2] and 61.6 µM (active) in assay [3]. In addition, the result in assay [4] and in [5] was inactive.

For `CNC(=O)O/N=C/C(C)(C)S(C)(=O)=O`, the Potency entry in assay [1], in assay [2], in assay [6], in [7] and in assay [10] was “inactive” in each case. The compound was classed as inactive in [4], in assay [8], in assay [9] and in assay [5].

For `O=[N+]([O-])c1cc([As](=O)(O)O)ccc1O`, the Potency result in assay [1], in [2] and in assay [3] was “inactive” each time. The compound was called inactive in [4] and in [5].

Regarding `Clc1cnc(Oc2ccc(Oc3ncc(Cl)cc3Cl)cc2)c(Cl)c1`, the Potency entry in assay [1] and in assay [2] was “inactive” in each case. In addition, the Potency entry in assay [6] was “inactive and 30.6 µM (active)”. Besides, the call in [4] and in assay [5] was inactive.

On to `NNc1ccccc1`, for which the Potency entry in assay [1] and in assay [2] was “inactive” in each case. In addition, the Potency result in [6] was “inactive and 48 µM (active)”. The compound was classed as inactive in assay [4] and in [5].

With `CCCOC(=O)c1ccccc1C(=O)OCCC`, the Potency result in assay [1], in [2] and in [6] was “inactive” in each case. The compound was called inactive in assay [4] and in assay [5].

Consider `O=C(O)CCCc1ccc(N(CCCl)CCCl)cc1`, for which the Potency result in assay [1] was “inactive”. Moreover, in assay [2], the Potency is 21.1 µM (active) and 770 nM (active). In addition, the result in [4] and in assay [5] was inactive.

With `C=CC(=O)OCC(CC)CCCC` (stereo not given), the Potency entry in assay [1] is “inactive”. The call in assay [4] and in assay [5] was inactive.
